HIF-2a inh: blocks HIF-2a reporter activity; 786-0 RCC cells HIF-2a reporter, luciferase luminescence, overnight; inhibition, % at 18.8 µM; hit rate 0.72% among 360,000; AID 624352;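 active = inhibition of the luminescence signal of 40% or more relative to plate controls, in a single-dose primary screen at 18.75 µM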
KKLEB tox: counter-screen for CF NF-kB inhibitors: cytotoxicity; AID 602141; hit rate 0.36% among 360,000; KKLEB CF airway cells viability, ATPlite luminescence, overnight; hits give low values; cells stimulated with P. aeruginosa culture filtrate; activity change (cytotoxicity), % at 5 µM;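 active = corrected activity change at or below -50% at 5 µM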
MITF TRPM1 inh: reduces MITF-dependent TRPM1 promoter luciferase signal; AID 488899; hit rate 0.83% among 330,000; inhibition, % at 12.5 µM; SK-MEL-5 TRPM1 promoter luciferase, 24 h;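 active = mean inhibition across replicates of 60% or more, whatever share of single replicates reaches that level; inconclusive = some that reach 60%, reason not given; inactive = mean inhibition across replicates below 60%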
Peg3 prom inh: inhibitors of Peg3 promoter | hit rate 1.7% among 360,000 | inhibition, % at 20 µM | HeLa PEG-Prom luciferase reporter, luminescence, overnight | AID 588405;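 active = inhibition of at least 50% at 20 µM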
Shn3 3UTR inh: inhibitors of Schnurri-3 3'UTR reporter in osteoblasts | hit rate 0.52% among 360,000 | Clone20 osteoblast Shn3 3'UTR firefly luciferase, 24 h | AID 588674 | inhibition, % at 12.5 µM;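 active = mean inhibition of at least 75% with every replicate also reaching 75%; inconclusive = mean inhibition at least 75% but some replicate below; inactive = mean inhibition below 75%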
CF NFkB block: inhibitors of cystic fibrosis induced NF-kB | KKLEB NF-kB-GFP reporter, PAF-induced, GFP fluorescence overnight | inhibition, % at 5 µM | hit rate 0.86% among 360,000 | AID 588850;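 active = at least 50% inhibition at 5 µM, scaled per plate between neutral and stimulator controls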;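 also: PAF is a Pseudomonas aeruginosa culture filtrate used as stimulus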
A number is an active result; n = inactive; u = inconclusive; x = no result given. This is a sample that favours compounds with a hit; in the whole collection about 2.8% have one here.

SMILES	HIF-2a inh	KKLEB tox	MITF TRPM1 inh	Peg3 prom inh	Shn3 3UTR inh	CF NFkB block
CC1CCCCC1NC(=O)CN1CCC(NC(=O)C(C)(C)C)CC1 (stereo not drawn)	n	n	x	n	n	n
CC(C)(C)n1nc(Cc2cccc3ccccc23)c2c(N)ncnc21	n	n	n	n	n	50
COc1ccc2c(c1)[nH]c1c(N3CCN(Cc4ccc5c(c4)OCO5)CC3)ncnc12	n	n	n	n	n	n
Cc1ccc(C)c(S(=O)(=O)Nc2ccc(O)c3ccccc23)c1	n	-53	n	n	n	86
CC1CN(c2sc(S(C)(=O)=O)nc2S(=O)(=O)c2ccc(Cl)cc2)CC(C)O1 (stereo not drawn)	n	n	n	n	n	n
O=S(=O)(Cc1nnnn1-c1ccc(Br)cc1)c1ccccc1	n	n	x	n	n	n
NC(=O)c1ccsc1NC(=O)CN1CCN(S(=O)(=O)c2ccccc2C(F)(F)F)CC1	n	n	n	61	n	n
CCc1ccc(C(=O)NNC(=O)c2cccc(N3C(=O)CCC3=O)c2)cc1	n	n	n	n	n	n
CCOC(=O)CC(=O)CSc1nc2ccc(OC)cc2cc1C	n	n	n	n	n	n
Nc1ccn([C@@H]2O[C@H](CNCC3=CCOc4ccc(O)cc43)[C@@H](O)[C@H]2O)c(=O)n1	n	n	x	n	n	n
CCO[C@@H]1OC(C(=O)NC2CC2)=C[C@H](c2coc3ccccc3c2=O)[C@H]1CCCO	n	n	n	n	92.1	n
S=C(NN=Cc1ccccn1)N(Cc1ccccn1)Cc1ccccn1	n	n	74	n	n	n
NC(=O)c1c(NC(=O)c2ccc([N+](=O)[O-])o2)sc2c1CCCC2	n	-64	62	99	n	107
COc1ccc2nc(C)cc(SCC(=O)N/N=C/c3cccc4ccccc34)c2c1	n	n	u	60.1	n	n
CCC1C(c2ccccc2)N(C)C(c2ccccc2)CC1(O)c1ccccc1 (stereo not drawn)	n	n	n	n	n	n
CC(C)n1nc(Cc2cccc3ccccc23)c(C#N)c1N	n	n	n	n	n	n
CCN(C(C)=O)c1cnc(C=NNC(N)=S)c2ccccc12	n	n	n	54	u	n
CC(C)C[C@H]1CN([C@@H](CC(C)C)CN2CCC[C@@H]2CN2C(=S)NC[C@@H]2Cc2ccc(O)cc2)C(=S)N1CC1CCCCC1	n	-55	x	95	n	65
CCCCNC(=O)c1ccc(Cn2c(=S)[nH]c3c([nH]c4ccc(OC)cc43)c2=O)cc1	n	-63.3	n	79.8	n	60.2
COC(=O)c1ccc(CSc2ccc3nnc(-c4cccc(F)c4)n3n2)o1	n	n	n	n	n	n
CC(C)(C)c1ccc(Oc2ccc(N)cn2)cc1	77	n	x	n	n	n
NC(CO)c1csc(Nc2ccc(C(=O)c3ccccc3)cc2)n1 (stereo not drawn)	n	n	x	n	n	n
Cc1ccc(S(=O)(=O)NCc2ccccc2)cc1C(=O)N1CCN(S(=O)(=O)c2ccccc2)CC1	n	n	n	n	n	n
Cn1c(CCN2CCN(c3ccccn3)CC2)nc2cc(NC(=O)COc3ccc(Cl)cc3)ccc21	n	n	n	52	n	n
CCC(C)NS(=O)(=O)c1ccc(S(=O)(=O)N2CCCC3(CCCCC3)C2)cc1 (stereo not drawn)	n	n	n	n	85.8	n
SMILES	HIF-2a inh	KKLEB tox	MITF TRPM1 inh	Peg3 prom inh	Shn3 3UTR inh	CF NFkB block
CCC(=O)NC(C)c1cc(Cl)c2cccnc2c1O (stereo not drawn)	n	n	n	n	91	n
COc1ccc(CC(N)c2csc(NC(=O)c3cccs3)n2)cc1 (stereo not drawn)	n	n	x	n	n	n
CCCCN=C1CC(C)(C)CC(=O)/C1=C(/O)CCC	n	n	n	n	n	n
CCCCN(CC)CCCNC(=O)c1cc2c(=O)n(CC)c3ccccc3c2s1	n	n	69.2	89.0	n	n
CCc1nc(SCc2ccc(OCC(C)C)cc2)n[nH]1	n	n	n	n	n	n
Cc1ccc(NC(=O)Cn2c(=O)n(CCCC(=O)NCc3ccco3)c(=O)c3ccccc32)cc1	n	n	n	n	n	n
CC(C)NC(=S)n1cc(C(=O)c2cc(Cl)cc(Cl)c2O)cn1	n	n	n	n	n	n
COC(=O)c1cn(CC(=O)Nc2ccc(F)cc2)c2ccccc12	n	n	n	n	n	n
COc1cc(/C=C/C2=NNC(=O)CC2)cc(OC)c1OC	n	n	n	61.4	n	n
CSc1cccc(NC(=S)N(CCCN2CCCC2)Cc2cccs2)c1	n	n	n	n	n	n
C=CCn1c(SCC(=O)Nc2ccc(N3CCOCC3)cc2)nc2ccccc2c1=O	n	n	n	n	n	n
Oc1c(CN2CCN(c3ccccn3)CC2)cc(Cl)c2cccnc12	n	n	84.3	50.3	n	n
O=C(Nc1cccc(Cl)c1N1CCCCC1)c1ccc(N2CCOCC2)c([N+](=O)[O-])c1	n	-68	n	n	n	65
C=CCc1cccc2cc(C(=O)Nc3ccc(S(=O)(=O)Nc4nnc(CC)s4)cc3)c(=O)oc12	n	n	n	n	n	n
COc1ccccc1NC1=C(N2CCCCC2)C(=O)c2ccccc2C1=O	n	n	n	64	n	n
Cc1cc(C)n(C(=O)/C(C#N)=N\Nc2ccccc2[N+](=O)[O-])n1	n	n	n	n	n	n
COc1ccc(/C=C/C(=O)NCC(=O)N2CCC(N(C)CCN3CCOCC3)CC2)cc1OC	n	n	n	n	n	n
CCOC(=O)CCC(=O)Nc1ccc([N+](=O)[O-])cc1C	n	n	n	n	n	n
Cn1nc(C(C)(C)C)cc1C(=O)NCc1ccc2c(c1)OCO2	n	n	n	n	90.1	n
COc1ccc(C(C(=O)NC2CCCCC2)N(C(=O)c2cccs2)c2ccc3c(c2)OCO3)cc1 (stereo not drawn)	n	-70	n	n	n	n
CCOc1ccc(NC(=O)CN2CCC(n3cnc4cc(F)ccc43)CC2)cc1	n	n	n	n	n	n
CC(C)CC(=O)NC(c1cccs1)c1ccc2cccnc2c1O (stereo not drawn)	n	n	u	n	89	n
Cc1cc(C)c(CN2CCN(C(=O)Cn3cnc(C(=O)Nc4ccc(C)c(C)c4)n3)CC2)c(C)c1	n	-69	n	86	n	n
Oc1ccc(C[C@H]2CNC(=S)N2C[C@H]2CCCN2C[C@H](Cc2ccccc2)N2C[C@H](Cc3ccc(O)cc3)N(CCc3ccccc3)C2=S)cc1	n	n	x	76	n	n
CN1CCN(C(=O)CCN2C(=O)c3ccccc3S2(=O)=O)CC1	n	n	n	n	n	n
COc1ccccc1NC(=O)c1ccc(NC(=O)CSc2ncn[nH]2)cc1	n	n	n	n	n	n
COc1cc(OC)c(NC(=O)c2ccccc2F)cc1Cl	n	n	n	n	n	n
COc1ccc(/[N+]([O-])=C/c2ccoc2)cc1	n	n	n	n	n	n

Bioassay records from PubChem.
